Screens from PubChem BioAssay.
HIF-2a block: HIF-2a reporter inhibitors, primary screen, luminescence, 786-0 RCC cells; 786-0 RCC cells HIF-2a reporter, luciferase luminescence, overnight; 360,000 compounds, 0.72% hits; inhibition, % at 18.8 µM;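 active = inhibition of the luminescence signal of 40% or more relative to plate controls, in a single-dose primary screen at 18.75 µM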
Peg3 promoter: Peg3 promoter-driven luciferase inhibitors, primary screen, cell-based, HeLa, luciferase luminescence. HeLa PEG-Prom luciferase reporter, overnight. inhibition, % at 20 µM. 360,000 compounds, 1.7% hits;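 active = inhibition of at least 50% at 20 µM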
MITF TRPM1 inh: inhibitors of MITF-dependent TRPM1 promoter reporter, primary screen, cell-based, SK-MEL-5, single point, luciferase. SK-MEL-5 TRPM1 promoter luciferase, 24 h. inhibition, % at 12.5 µM. 330,000 compounds, 0.83% hits;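 active = mean inhibition across replicates of 60% or more, whatever share of single replicates reaches that level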
Shn3 3UTR inh: reduction of Shn3 3'UTR firefly luciferase signal, primary screen, Schnurri-3 inhibitor project, cell-based, Clone20 osteoblasts, set 2 | AID 588674, 2011 | 360,000 compounds, 0.52% hits | Clone20 osteoblast Shn3 3'UTR firefly luciferase, 24 h | inhibition, % at 12.5 µM;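 active = mean inhibition of at least 75% with every replicate also reaching 75%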;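 note: 0% = median of neutral control wells and 100% = pilot-screen positive control compound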
KKLEB tox: cytotoxicity in KKLEB CF airway cells, primary screen, cytotoxicity control for CF NF-kB inhibitor project, cell-based, uHTS, fluorescence assay plates; KKLEB CF airway cells viability, ATPlite luminescence, overnight; stronger effect = lower value; cells stimulated with P. aeruginosa culture filtrate; activity change (cytotoxicity), % at 5 µM; 360,000 compounds, 0.36% hits; AID 602141, 2011;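 active = corrected activity change at or below -50% at 5 µM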
CF NFkB block: inhibitors of PAF-induced NF-kB signaling, primary screen, cell-based, GFP fluorescence, uHTS; 360,000 compounds, 0.86% hits; KKLEB NF-kB-GFP reporter, GFP fluorescence overnight; AID 588850, 2011; inhibition, % at 5 µM;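 active = at least 50% inhibition at 5 µM, scaled per plate between neutral and stimulator controls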;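 note: PAF is a Pseudomonas aeruginosa culture filtrate used as stimulus; plate controls were PAF-stimulated DMSO wells for no effect and unstimulated DMSO wells for full effect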
The depositor's hits bear a star; x = no result shown. A selection: hits, their analogues and other compounds. The true share with any hit is near 2.7%.

SMILES	HIF-2a block	Peg3 promoter	MITF TRPM1 inh	Shn3 3UTR inh	KKLEB tox	CF NFkB block
CNC(=O)OCc1snc(-c2ccccc2)c1COC(=O)NC	-10.0	14.0	x	-18.8	-4.0	1.1
CCCCCCCCC1=NCCc2c1[nH]c1ccccc21	8.7	90.9*	6.0	17.2	-3.5	-3.5
CNC(=O)c1ccc(Oc2ccc(C(=O)NC)cc2)cc1	-10.4	-0.1	7.0	2.7	-1.5	4.4
CC(C)CN(C(=O)c1ccc([N+](=O)[O-])s1)c1c(N)n(Cc2ccccc2)c(=O)[nH]c1=O	3.9	-2.4	-70.3	-11.0	-6.8	19.0
O=C(CSC1=NS(=O)(=O)c2ccccc21)Nc1ccccc1	-52.4	71.1*	48.6	-23.1	3.2	11.7
CCOC(=O)N1C2CCC(C2)N1C(=O)OCC	-1.3	0.4	-3.2	92.7*	10.2	-13.2
O=C1NC(=O)c2cc(Br)cc3cccc1c23	3.9	-22.2	-4.5	14.8	11.1	-126.6
CCOC(=O)/C(C#N)=C\c1cccnc1	18.7	21.4	-3.2	-12.3	5.2	10.5
O=C(Cn1cc(C(F)(F)F)cc(Cl)c1=O)NCCc1ccccc1	16.5	1.4	-4.4	96.2*	16.2	11.3
Cc1cc(C(=O)COC(=O)c2ccc[nH]c2=O)c(C)n1-c1ccccc1F	45.4*	-56.8	7.0	14.4	-0.4	6.6
C[C@H](CO)N1C[C@H](C)[C@@H](CN(C)S(=O)(=O)c2ccccc2F)OCc2cnnn2CCCC1=O	1.7	-0.7	x	-18.1	1.3	5.8
COc1ccc(-c2csc(NC(=O)c3ccccc3NS(=O)(=O)c3ccc(C)cc3)n2)cc1	1.0	55.1*	6.5	42.3	-51.7*	56.8*
CC(=O)c1ccc(NC(=O)c2ccc(C)c(S(=O)(=O)N3CCOCC3)c2)cc1	-19.7	-24.7	-2.7	-4.8	2.9	0.3
NC(=S)NN=Cc1nccc2c(C(F)(F)C(F)(F)C(F)(F)F)cccc12	-88.7	36.6	x	82.8	-19.5	37.8
CNS(=O)(=O)c1ccc2c(c1)NC(=O)C1CCCN21 (configuration not stated)	17.8	81.5*	2.8	-0.1	7.7	-30.5
CCCCNC(=S)N(C)/N=C/c1c(F)c(F)c(F)c(F)c1F	19.3	71.3*	5.8	21.3	-1.1	-16.1
O=C1NC[C@H](c2ccccc2)OC(=O)[C@H](Cc2ccc(F)cc2)C/C=C\C[C@H]1CC(=O)N(CCO)Cc1ccccc1	-14.2	54.1*	12.2	16.2	-86.4*	102.5*
C1=NN(c2ccccc2)C=NN1c1ccccc1	-249.9	-265.1	-70.1	-50.9	7.5	-15.4
Cc1cc(O)c(-c2cc(O)c(C)cc2O)cc1O	16.4	69.6*	25.4	-16.3	-6.3	-3.4
CC(CC(=O)N1CCN(c2cccc(Cl)c2)CC1)S(=O)(=O)c1ccc2c(c1)NC(=O)CO2 (configuration not stated)	1.6	16.2	25.2	89.1*	-1.3	-2.9
O=C(COC(=O)/C=C/c1ccccc1[N+](=O)[O-])NCc1ccco1	7.5	4.3	14.8	-38.3	15.6	4.8
c1ccc(COc2ncnc3c2ncn3CCCNC2CCN(Cc3ccccc3)CC2)cc1	-30.3	61.4*	x	0.8	-27.0	33.0
CC(C)(O)/C=C/C[C@](C)(O)C1CC[C@]2(C)C1[C@H](O[C@H]1O[C@@H](CO)[C@H](O)[C@@H](O)[C@@H]1O)CC1[C@@]3(C)CC[C@H](O)C(C)(C)C3[C@@H](O)C[C@]12C (some centres not stated)	-12.7	-19.6	-2.7	-131.6	-15.8	-5.4
Cc1nnnn1/C(=C\c1ccccc1)C(=O)OCC(=O)N(C)C1CCS(=O)(=O)C1 (configuration not stated)	14.8	4.6	5.3	-0.9	3.7	1.9
COc1ccc2nc(NC(=O)C3CCN(S(=O)(=O)c4cccc5nsnc45)CC3)sc2c1	18.3	81.3*	73.9*	57.6	-5.8	44.4
CCOC(=O)c1c(C)[nH]c(C(=O)COC(=O)[C@H](C)N2C(=O)C3CCCCC3C2=O)c1C (some centres not stated)	1.1	5.3	17.4	92.7*	-1.1	-5.6
Cn1c(N)c(C(=O)CCl)c(=O)n(Cc2ccccc2)c1=O	28.0	27.3	9.6	-6.2	-5.5	-1.8
COc1ccccc1CNC(=O)CN1C(=O)NC(c2ccccc2)(c2ccc(C)c(C)c2)C1=O (configuration not stated)	7.5	2.9	24.6	11.2	5.7	0.2
Nc1ccc2c(c1)C(=O)c1ccccc1-2	-5.3	-24.2	-11.9	2.6	1.2	4.6
O=C(C=Cc1ccco1)c1ccc2ccccc2c1	-281.6	-256.1	-56.5	95.1*	-9.8	-34.6
